The nature of test [1]: BSK_KF3CT_SRB: Viability Assessment in the BioMAP Diversity Plus: KF3CT Assay (AID 2283069).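 Also: total protein by sulforhodamine B staining as a cytotoxicity measure; read 24 h after compound addition; fitted for both signal gain and loss against DMSO baseline.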 Conditions: primary human keratinocytes with fibroblasts. Put shortly:
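Human keratinocyte and foreskin fibroblast co-culture exposed to chemical for 24 h. Total protein measured in parallel cultures by 0.1% sulforhodamine B staining after 10% TCA fixation, read at 560 nm; bidirectional fit relative to DMSO.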

Read-out in test [2]: Interleukin-1 alpha (IL1a), IL1A (gene 3552)
Nature of the test: BSK_KF3CT_IL1a: BioMAP Diversity Plus: KF3CT Assay for Interleukin-1 alpha (IL1a) Biomarker Activity (AID 2283070). Conditions: primary human keratinocytes with fibroblasts; actives raise or lower the signal. In short, it runs like this:
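Primary human keratinocyte plus foreskin fibroblast co-culture, dosed and measured at 24 h in 96-well plates. IL-1a level quantified by ELISA; bidirectional fit relative to DMSO.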

Read-out in test [3]: TIMP metallopeptidase inhibitor 2 (TIMP2), TIMP2 (gene 7077)
Nature of the test: BSK_KF3CT_TIMP2: BioMAP Diversity Plus: KF3CT Assay for TIMP metallopeptidase inhibitor 2 (TIMP2) Biomarker Activity (AID 2283071). As to conditions: primary human keratinocytes with fibroblasts; actives raise or lower the signal. In short, it runs like this: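 Co-culture of human primary keratinocytes and foreskin fibroblasts, measured 24 h after chemical dosing. TIMP-2 quantified by ELISA and fitted in both directions relative to DMSO. Cytotoxicity checked in parallel cultures by SRB total-protein staining.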

Read-out in test [4]: Transforming growth factor beta 1 (TGFb1), TGFB1 (gene 7040)
Nature of the test: BSK_KF3CT_TGFb1: BioMAP Diversity Plus: KF3CT Assay for Transforming growth factor beta 1 (TGFb1) Biomarker Activity (AID 2283072). Conditions: primary human keratinocytes with fibroblasts; actives raise or lower the signal. Put shortly: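 Human keratinocyte/foreskin fibroblast co-culture; TGF-b1 measured by ELISA 24 h after dosing, fitted bidirectionally versus DMSO. Cytotoxicity checked in parallel cultures by total protein (SRB staining, 560 nm).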

Read-out in test [5]: C-C motif chemokine 2 (Homo sapiens) (UniProt P13500)
Nature of the test: BSK_KF3CT_MCP1: BioMAP Diversity Plus: KF3CT Assay for Monocyte Chemoattractant Protein 1 (MCP1/CCL2) Biomarker Activity (AID 2283073). As to conditions: primary human keratinocytes with fibroblasts; actives raise or lower the signal. Put shortly: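 ELISA readout of MCP-1 after 24 h chemical dosing of a human skin primary co-culture of keratinocytes and foreskin fibroblasts. Activity was fitted in both directions against DMSO.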

Read-out in test [6]: Matrix Metallopeptidase 9 (MMP9), MMP9 (gene 4318)
Nature of the test: BSK_KF3CT_MMP9: BioMAP Diversity Plus: KF3CT Assay for Matrix Metallopeptidase 9 (MMP9) Biomarker Activity (AID 2283074).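 As to AC50: MMP9 protein level quantified by ELISA in the co-culture.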 As to conditions: primary human keratinocytes with fibroblasts; actives raise or lower the signal. Put shortly:
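Human keratinocyte and foreskin fibroblast co-culture exposed to chemicals for 24 h; MMP9 biomarker measured by ELISA, bidirectional fitting relative to DMSO; cytotoxicity tracked by SRB total protein staining in parallel cultures.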

Read-out in test [7]: urokinase plasminogen activator (uPA), PLAU (gene 5328)
Nature of the test: BSK_KF3CT_uPA: BioMAP Diversity Plus: KF3CT Assay for urokinase plasminogen activator (uPA) Biomarker Activity (AID 2283075). Conditions: primary human keratinocytes with fibroblasts; actives raise or lower the signal. Put shortly:
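Primary human keratinocyte/foreskin fibroblast co-culture exposed to chemical; uPA measured by ELISA at 24 h. Bidirectional fit versus DMSO, with parallel SRB total-protein staining for cytotoxicity.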

Read-out in the next test: CD40, CD40 (gene 958)
The test is described as follows: BSK_LPS_CD40: BioMAP Diversity Plus: LPS Assay for CD40 Biomarker Activity (AID 2283076). As to conditions: primary human HUVEC with PBMC; actives raise or lower the signal. Put shortly:
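Cells were dosed, incubated 24 h, then assayed for CD40 by ELISA. Gain or loss of signal was analysed relative to DMSO controls. The culture paired human umbilical vein endothelium with peripheral blood mononuclear cells.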

Read-out in test [8]: E-selectin (Homo sapiens) (UniProt P16581)
Nature of the test: BSK_LPS_Eselectin: BioMAP Diversity Plus: LPS Assay for Eselectin Biomarker Activity (AID 2283077). Conditions: primary human HUVEC with PBMC; actives raise or lower the signal. In short, it runs like this:
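Primary human vascular co-culture (endothelium plus PBMC) was dosed with chemical, then E-selectin quantified by ELISA at 24 h. Endpoint values derive from bidirectional curve fitting relative to DMSO.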

Read-out in test [9]: Interleukin-8 (IL8), CXCL8 (gene 3576)
Nature of the test: BSK_LPS_IL8: BioMAP Diversity Plus: LPS Assay for Interleukin-8 (IL8) Biomarker Activity (AID 2283078). Conditions: primary human HUVEC with PBMC; actives raise or lower the signal. Put shortly:
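Readout is IL-8 by ELISA, taken 24 h after compounds were added to LPS-stimulated endothelial/PBMC co-cultures. Both increases and decreases relative to DMSO control were scored through bidirectional fitting.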

Usually AC50 stands for the concentration giving half of the maximal activity seen.

SMILES strings stand for the structures. Values joined by “and” are separate entries in the source; they are usually repeats but may differ in a detail not shown here. Identical values can stand only once. Where a structure was tested more than once in an assay, its records may differ in their call. Active and inactive are the calls of the source. The calls were made as follows: active = hit-call score of the fitted dose curve at least 0.9, where 1 is the maximum; inactive = score below 0.9.

E-selectin (Homo sapiens), sequence (P16581 whole entry, looked up): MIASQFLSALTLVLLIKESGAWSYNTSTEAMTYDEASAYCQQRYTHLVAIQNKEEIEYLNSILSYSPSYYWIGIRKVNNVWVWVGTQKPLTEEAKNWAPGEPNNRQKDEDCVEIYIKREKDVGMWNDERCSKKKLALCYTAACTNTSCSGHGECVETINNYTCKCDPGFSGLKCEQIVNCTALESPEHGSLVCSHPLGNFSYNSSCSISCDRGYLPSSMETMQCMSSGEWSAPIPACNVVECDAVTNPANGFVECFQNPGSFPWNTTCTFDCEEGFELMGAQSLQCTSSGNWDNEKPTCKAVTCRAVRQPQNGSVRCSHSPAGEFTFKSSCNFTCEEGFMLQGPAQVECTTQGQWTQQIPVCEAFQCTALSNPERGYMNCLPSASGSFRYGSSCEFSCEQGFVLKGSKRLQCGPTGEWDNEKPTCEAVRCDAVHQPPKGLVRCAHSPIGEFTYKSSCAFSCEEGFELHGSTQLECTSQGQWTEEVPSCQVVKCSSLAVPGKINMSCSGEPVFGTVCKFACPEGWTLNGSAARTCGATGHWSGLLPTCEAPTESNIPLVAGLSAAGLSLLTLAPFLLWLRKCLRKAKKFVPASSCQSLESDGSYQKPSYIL

Turning to `COC(=O)N(OC)c1ccccc1COc1ccn(-c2ccc(Cl)cc2)n1`, the outcome in test [1], in test [3], in test [4] and in test [7] was inactive. Moreover, the AC50 in test [2] was 3.97 µM (active); in test [5], 2.56 µM (active); in [6], 3.97 µM (active); in the test with CD40, CD40 (gene 958), 20 µM (active); in [8], 6.89 µM (active); in test [9], 3.97 µM (active).
As to `CCON=C(CC)C1=C(O)CC(c2c(C)cc(C)cc2C)CC1=O` (stereo unspecified), the result in test [1], in [2], in test [3], in test [4], in test [5] and in test [6] was inactive. Moreover, the outcome in [7] was “inactive”; with CD40, CD40 (gene 958), “inactive”; in [8], “inactive”; in [9] it was “inactive”.
Take `CCCN(CCC)c1c([N+](=O)[O-])cc(S(N)(=O)=O)cc1[N+](=O)[O-]`: the AC50 in [1] is 34.6 µM (active); in test [3] it was 34.6 µM (active); in test [4] it was 34.4 µM (active); in [6], 32.8 µM (active); with CD40, CD40 (gene 958), 33.6 µM (active) [middle of 4 runs]; in test [8] it was 36.9 µM (active) and 32.6 µM (active) and 36.7 µM (active). Also, in [9], the AC50 was 33.1 µM (active) [middle of 4 runs]. In addition, the outcome in test [1], in test [2], in test [3], in test [4], in test [6] and in [7] was inactive. For the same molecule, in [8], the result was inactive.
`CO/C=C(/C(=O)OC)c1ccccc1Oc1cc(Oc2ccccc2C#N)ncn1`: the outcome in [1], in [2], in test [3], in [4], in test [5] and in [6] was inactive. The outcome in test [7] was “inactive”; in the test with CD40, CD40 (gene 958), “inactive”; in [8], “inactive”. Moreover, the AC50 is 2.7 µM (active) in [6]; 19.9 µM (active) and 10 µM (active) and 12.9 µM (active) with CD40, CD40 (gene 958); 10.9 µM (active) and 5.78 µM (active) and 5.72 µM (active) in test [8].
On to `N#CC(CCc1ccc(Cl)cc1)(Cn1cncn1)c1ccccc1` (stereo unspecified), for which the outcome in [1], in test [2], in test [3], in test [4], in [5] and in test [6] was inactive. The outcome in [7] was “inactive”; with CD40, CD40 (gene 958) it was “inactive”; in test [8] it was “inactive”; in test [9], “inactive”.
As for `Cc1ccc(-c2c(Cl)nc(C#N)n2S(=O)(=O)N(C)C)cc1`, the AC50 in test [1] was 11.3 µM (active); in test [6], 6.7 µM (active); in the test with CD40, CD40 (gene 958), 14.9 µM (active); in test [8] it was 39.2 µM (active); in [9] it was 27.6 µM (active). For the same molecule, the outcome in test [2], in test [3], in [4], in test [5] and in [7] was inactive.
In the case of `COC(=O)C(C)Oc1ccc(Oc2ccc(Cl)cc2Cl)cc1` (stereo unspecified), the outcome in [1], in test [2], in [3], in test [4], in test [5] and in test [6] was inactive. Moreover, the outcome was “inactive” in test [7]; “inactive” with CD40, CD40 (gene 958); “inactive” in [8]; “inactive” in [9]. In addition, the AC50 in [2] was 5.15 µM (active); in test [6] it was 20 µM (active); in test [7], 21.1 µM (active) and 31.6 µM (active); with CD40, CD40 (gene 958), 29.2 µM (active) and 34.7 µM (active).
Take `O=C(Nc1ccccc1)Nc1ccnc(Cl)c1`: the result in test [1], in test [2], in test [3], in test [4], in test [5] and in test [6] was inactive. The outcome is “inactive” in test [7]; “inactive” in the test with CD40, CD40 (gene 958); “inactive” in [8]. For the same molecule, the AC50 in [9] was 15 µM (active).
As to `CCCCNC(=O)OCC#CI`, the AC50 in test [1] was 29.3 µM (active) and 18 µM (active); in test [2], 30.1 µM (active) and 20 µM (active); in test [3] it was 32.5 µM (active) and 20.4 µM (active); in test [4], 30.1 µM (active) and 14.9 µM (active); in test [5], 32.8 µM (active) and 20 µM (active); in [6], 29.4 µM (active) and 13.7 µM (active). The AC50 in test [7] was 29.6 µM (active) and 15.1 µM (active); with CD40, CD40 (gene 958), 13.6 µM (active) and 9.3 µM (active); in test [8] it was 31.3 µM (active) and 29.8 µM (active); in test [9] it was 19 µM (active) and 16.3 µM (active).
For `O=C(O)c1nc(Cl)ccc1Cl`, the result in test [1], in test [2], in [3], in test [4], in [5] and in test [6] was inactive. In addition, the outcome in test [7] was “inactive”; in the test with CD40, CD40 (gene 958), “inactive”; in [8], “inactive”; in [9], “inactive”. Also, the AC50 in test [2] was 0.148 µM (active).
For `N#Cc1cc(Br)c(O)c(Br)c1`, the result in [1], in [2], in test [3], in [4], in [5] and in test [6] was inactive. Further, the outcome in [7], in [8] and in test [9] was inactive. In the test with CD40, CD40 (gene 958), the AC50 was 9.86 µM (active).
With `COc1nc(NC(C)C)nc(NC(C)C)n1`, the outcome in test [1], in test [2], in test [3], in [4], in test [5] and in test [6] was inactive. Besides, the outcome in [7] is “inactive”; with CD40, CD40 (gene 958) it was “inactive”; in test [8] it was “inactive”; in test [9], “inactive”.
Consider `CCOC(=O)CC(SP(=S)(OC)OC)C(=O)OCC` (stereo unspecified), for which the result in test [1], in [2], in [3], in test [4], in [5] and in test [6] was inactive. Besides, the outcome in test [7] was “inactive”; with CD40, CD40 (gene 958) it was “inactive”; in test [8], “inactive”; in test [9] it was “inactive”.

Values taken from PubChem BioAssay (EPA / NIEHS).
